# Data as given in PubChem BioAssay (EPA / NIEHS).
# “And” between values parts separate entries of the source, which are not always exact repeats. Equal values may be shown once. Inconclusive results are not listed. A structure can be active in one record and inactive in another. The source made the active and inactive calls. How the source made its calls, unless noted: active means hit-call score of the fitted dose curve at least 0.9, where 1 is the maximum; inconclusive means response in the unintended direction; inactive means score below 0.9.
# Columns and labels:
# [1] = read-out: X-box binding protein 1 (XBP1), XBP1 (gene 7494); assay: LTEA_HepaRG_XBP1: Life Technologies and Expression Analysis (LTEA) Assay for X-box binding protein 1 (XBP1) using HepaRG (AID 2283540; active means hit-call score of the fitted dose curve at least 0.9, where 1 is the maximum; inactive means score below 0.9); details: mRNA level, 48 h; actives raise or lower the signal
# Method in brief: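 Transcript levels of XBP1, measured by qRT-PCR and normalised to three housekeeping genes, were fitted bidirectionally relative to 0.5% DMSO controls. Human HepaRG cells received eight-point half-log dilutions from 100 uM for 48 h.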
# [2] = LTEA_HepaRG_LDH_cytotoxicity: Cytotoxicity Assessment in the Life Technologies and Expression Analysis (LTEA) Assay (AID 2283563);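 on AC50: LDH activity released into spent culture medium as a marker of cell death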
# Method in brief: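 Cells were thawed and plated for 48 h. Medium was then replaced with serum-free induction medium. Chemicals (8 half-log points, maximum 100 uM, 0.5% DMSO) were added in duplicate for 48 h, after which spent medium was assayed for LDH.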
# [3] = TOX21_p53_BLA_p2_viability: Viability Assessment in the Tox21 HCT-116 p53 Agonism Beta-lactamase Assay, Phase 2 (AID 2283591);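 further: compound exposure lasted 16 h at 37 °C; actives lower the ATP signal meaning cytotoxicity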
# Method in brief: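 HCT-116 p53-bla cells (4000/well) rested 5 h at 37C, then received compounds in DMSO (217-fold dilution) for 16 h at 37C, 5% CO2. After the CCF4 read, CellTiter-Glo was added; ATP luminescence was read after 30 min at room temperature.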
# [4] = molecular target: Cellular tumor antigen p53 (Homo sapiens) (UniProt P04637); assay: TOX21_p53_BLA_p2_ratio: Tox21 HCT-116 p53 Agonism Beta-lactamase Assay, Ratio, Phase 2 (AID 2283592)
# Sequence of Cellular tumor antigen p53 (Homo sapiens) (P04637 whole entry, looked up): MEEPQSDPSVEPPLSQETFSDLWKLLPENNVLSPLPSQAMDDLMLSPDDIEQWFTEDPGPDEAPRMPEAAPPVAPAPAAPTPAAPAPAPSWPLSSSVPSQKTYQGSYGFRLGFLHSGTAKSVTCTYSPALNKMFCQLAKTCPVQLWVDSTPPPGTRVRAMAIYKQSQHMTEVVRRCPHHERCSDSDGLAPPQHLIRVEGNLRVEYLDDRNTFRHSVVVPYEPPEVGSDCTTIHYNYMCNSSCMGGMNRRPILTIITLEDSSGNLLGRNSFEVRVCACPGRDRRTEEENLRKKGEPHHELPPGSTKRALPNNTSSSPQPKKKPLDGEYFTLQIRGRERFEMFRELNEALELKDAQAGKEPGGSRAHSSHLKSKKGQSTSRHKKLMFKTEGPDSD
# Method in brief: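 Plated HCT116 p53-bla cells (4000/well) received compound after 5 h, then 16 h at 37C/5% CO2. CCF4-AM added, 2 h RT. Ratio of 460 to 530 nm emission taken as the p53 reporter signal.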
# [5] = TOX21_p53_BLA_p3_viability: Viability Assessment in the Tox21 HCT-116 p53 Agonism Beta-lactamase Assay, Phase 3 (AID 2283593);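 further: cells exposed to compound for 16 h before reading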
# Method in brief: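 HCT-116 cells (4000/well) rested 5 h at 37C, then got DMSO compounds by pin tool (217-fold dilution) for 16 h at 37C, 5% CO2. After the bla read, CellTiter-Glo was added and luminescence read at 30 min, room temperature.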
# [6] = molecular target: Cellular tumor antigen p53 (Homo sapiens) (UniProt P04637); assay: TOX21_p53_BLA_p5_ratio: Tox21 HCT-116 p53 Agonism Beta-lactamase Assay, Ratio, Phase 5 (AID 2283599)
# Method in brief: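 HCT-116 cells carrying a p53-inducible beta-lactamase reporter were seeded at 4000 cells/well and dosed after 5 h with compound in DMSO (217-fold dilution). After 16 h at 37C, CCF4-AM substrate was added for 2 h, and the 460/530 nm emission ratio was scored as gain-of-signal versus DMSO.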
# [7] = TOX21_p53_BLA_p5_viability: Viability Assessment in the Tox21 HCT-116 p53 Agonism Beta-lactamase Assay, Phase 5 (AID 2283600)
# Method in brief: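 Workflow: seed 4000 cells per well, wait 5 h, add compounds (DMSO, 217-fold dilution), incubate 16 h, load CCF4-AM 2 h, add CellTiter-Glo, read luminescence after 30 min.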
# [8] = molecular target: Cellular tumor antigen p53 (Homo sapiens) (UniProt P04637); assay: TOX21_p53_BLA_p4_ratio: Tox21 HCT-116 p53 Agonism Beta-lactamase Assay, Ratio, Phase 4 (AID 2283601)
# Method in brief: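 HCT116 cells carrying an inducible beta-lactamase reporter were plated at 4000 cells/well, rested 5 h, then exposed to compounds in DMSO (217-fold dilution) for 16 h at 37C. CCF4-AM substrate was loaded 2 h at room temperature; 460/530 nm emission ratio scored gain-of-signal versus DMSO.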
# [9] = Tanguay_ZF_120hpf_MORT_legacy: (Legacy) Oregon State University Tanguay Lab 120 Hour Post-fertilization zebrafish Assay for Mortality (AID 2283633);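 on AC50: fitted as increase in binary mortality versus DMSO negative control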
# Method in brief: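 5D WT zebrafish, chorion removed 4 hpf; 1 embryo/well from 6 hpf; static exposure to 120 hpf, 28C, dark, sealed. Final DMSO 0.64%. Readout: binary mortality, brightfield, 24 + 120 hpf; DMSO as negative control.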
# [10] = Tanguay_ZF_120hpf_YSE_legacy: (Legacy) Oregon State University Tanguay Lab 120 Hour Post-fertilization zebrafish Assay for Yolk Sac Edema (AID 2283634)
# Method in brief: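 Dechorionate (pronase, 4 hpf) → place one 6 hpf embryo per well → static compound exposure, sealed and foil-covered, 28C, to 120 hpf → record yolk sac edema as present or absent. Final DMSO 0.64%.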
# [11] = Tanguay_ZF_120hpf_AXIS_legacy: (Legacy) Oregon State University Tanguay Lab 120 Hour Post-fertilization zebrafish Assay for Body Axis Malformation (AID 2283635)
# Method in brief: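 Chorion is removed with pronase at 4 hpf, then single 6 hpf embryos are dosed (final DMSO 0.64%) and held statically at 28C in sealed, foil-covered plates. At 120 hpf body axis malformation is recorded as present or absent.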
# [12] = Tanguay_ZF_120hpf_JAW_legacy: (Legacy) Oregon State University Tanguay Lab 120 Hour Post-fertilization zebrafish Assay for Jaw Malformation (AID 2283638)
# Method in brief: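 Steps: dechorionate 4 hpf embryos (pronase); plate 1/well at 6 hpf; add test chemical, 0.64% DMSO final; seal, cover, hold at 28C statically to 120 hpf; score jaw defect presence/absence microscopically. Dead embryos not scored.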
# [13] = Tanguay_ZF_120hpf_OTIC_legacy: (Legacy) Oregon State University Tanguay Lab 120 Hour Post-fertilization zebrafish Assay for Otic Vesicle Malformation (AID 2283639)
# Method in brief: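 Statically exposed wild-type 5D zebrafish embryos, kept sealed and dark at 28C through 120 hours post fertilization, were examined by brightfield microscopy for otic vesicle defects. Responses were recorded as present or absent and analysed relative to DMSO.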
# [14] = Tanguay_ZF_120hpf_PE_legacy: (Legacy) Oregon State University Tanguay Lab 120 Hour Post-fertilization zebrafish Assay for Pericardial Edema (AID 2283640)
# Method in brief: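 Embryos from wild-type 5D adults were staged, then dosed in 0.64% DMSO. They were kept sealed in the dark at 28C until 120 hpf. Pericardial edema was then recorded as present or absent.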
# [15] = Tanguay_ZF_120hpf_BRAI_legacy: (Legacy) Oregon State University Tanguay Lab 120 Hour Post-fertilization zebrafish Assay for Brain Malformation (AID 2283641)
# Method in brief: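 Wild-type 5D larvae, static waterborne exposure to 120 hpf, 28C, 0.64% v/v DMSO. Brightfield scoring of brain defects, binary; dead embryos excluded. Positive ctrl 5uM trimethyltin chloride.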
# [16] = molecular target: Cellular tumor antigen p53 (Homo sapiens) (UniProt P04637); assay: TOX21_p53_BLA_p3_ratio: Tox21 HCT-116 p53 Agonism Beta-lactamase Assay, Ratio, Phase 3 (AID 2283596)
# Method in brief: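 Cells were seeded at 4000/well, rested 5 h at 37C, then dosed with DMSO compound solutions (217-fold dilution) for 16 h. CCF4-AM substrate was loaded for 2 h at room temperature, and the 460/530 nm emission ratio was fitted for gain of signal versus DMSO.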
# [17] = TOX21_p53_BLA_p4_viability: Viability Assessment in the Tox21 HCT-116 p53 Agonism Beta-lactamase Assay, Phase 4 (AID 2283597);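 further: hits lower the luminescence signal meaning cytotoxicity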
# Method in brief: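 Readout: ATP luminescence (CellTiter-Glo), measured 30 min after reagent addition at RT. The reagent followed a 2 h CCF4-AM incubation, and the cells had been exposed to compound for 16 h at 37C.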
# [18] = Tanguay_ZF_120hpf_EYE_legacy: (Legacy) Oregon State University Tanguay Lab 120 Hour Post-fertilization zebrafish Assay for Eye Malformation (AID 2283636);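 further: binary presence or absence of eye malformation scored by brightfield in 120 hpf larvae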
# Method in brief: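 Static waterborne exposure of dechorionated zebrafish embryos (strain Tropical 5D), 6 to 120 hpf, sealed plates at 28C, 0.64% DMSO vehicle. Eye malformation is scored as a binary endpoint, with gain of signal analysed relative to DMSO.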
# [19] = Tanguay_ZF_120hpf_SNOU_legacy: (Legacy) Oregon State University Tanguay Lab 120 Hour Post-fertilization zebrafish Assay for Snout Malformation (AID 2283637)
# Method in brief: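 Dechorionated zebrafish, individually housed from 6 hpf in covered, sealed wells at 28C with 0.64% DMSO vehicle, were examined at 120 hpf for snout malformation. Responses were binary and analysed positive-direction relative to DMSO.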
# [20] = ATG_XTT_Cytotoxicity: Cytotoxicity Assessment in the Attagene TRANS-FACTORIAL HepG2 Assay (AID 2283584)
# Method in brief: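 Cells: human HepG2, transiently transfected with MRTU reporter constructs. Exposure 24 h. Readout: XTT, cell number. Baseline/neg ctrl DMSO; loss-of-signal scored.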
smiles,measurement,setting,value
O=c1n(Cl)c(=O)n(Cl)c(=O)n1Cl,outcome,[1],inactive
same,outcome,[2],inactive
same,outcome,[3],inactive
same,outcome,[4],inactive
same,outcome,[5],inactive
same,outcome,[6],inactive
same,outcome,[7],inactive
same,outcome,[8],inactive
same,outcome,[9],inactive
same,outcome,[10],inactive
same,outcome,[11],inactive
same,outcome,[12],inactive
same,outcome,[13],inactive
same,outcome,[14],inactive
same,outcome,[15],inactive
CC1(C)CCC(=Cc2ccc(Cl)cc2)C1(O)Cn1cncn1 (configuration not stated),outcome,[1],inactive
same,outcome,[2],inactive
same,outcome,[3],inactive
same,outcome,[4],inactive
same,outcome,[5],inactive
same,outcome,[16],inactive
same,outcome,[17],inactive
same,outcome,[7],inactive
same,outcome,[8],inactive
same,outcome,[9],inactive
same,outcome,[10],inactive
same,outcome,[11],inactive
same,outcome,[18],inactive
same,outcome,[12],inactive
same,outcome,[13],inactive
same,outcome,[14],inactive
same,outcome,[15],inactive
Cc1c(COC(=O)[C@@H]2[C@H](/C=C(\Cl)C(F)(F)F)C2(C)C)cccc1-c1ccccc1,outcome,[1],inactive
same,outcome,[2],inactive
same,outcome,[3],inactive
same,outcome,[4],inactive
same,AC50,[5],25.8 µM (active)
same,outcome,[5],inactive
same,outcome,[16],inactive
same,outcome,[17],inactive
same,outcome,[7],inactive
same,outcome,[8],inactive
same,outcome,[9],inactive
same,outcome,[10],inactive
same,outcome,[11],inactive
same,outcome,[19],inactive
same,outcome,[12],inactive
same,outcome,[13],inactive
same,outcome,[15],inactive
N#Cc1c[nH]cc1-c1cccc2c1OC(F)(F)O2,outcome,[1],inactive
same,outcome,[2],inactive
same,outcome,[20],inactive
same,outcome,[3],inactive
same,AC50,[4],7.61 µM (active)
same,outcome,[5],inactive
same,AC50,[16],8.51 µM (active)
same,outcome,[17],inactive
same,AC50,[6],5.39 µM (active)
same,outcome,[7],inactive
same,AC50,[8],6.17 µM (active)
same,AC50,[9],25.9 µM (active)
same,outcome,[10],inactive
same,outcome,[11],inactive
same,outcome,[19],inactive
same,outcome,[12],inactive
same,outcome,[15],inactive
CC(C)NC(=O)N1CC(=O)N(c2cc(Cl)cc(Cl)c2)C1=O,AC50,[1],14.8 µM (active)
same,outcome,[2],inactive
same,outcome,[20],inactive
same,outcome,[3],inactive
same,outcome,[4],inactive
same,outcome,[5],inactive
same,outcome,[16],inactive
same,outcome,[17],inactive
same,outcome,[6],inactive
same,outcome,[7],inactive
same,outcome,[8],inactive
same,outcome,[9],inactive
same,outcome,[10],inactive
same,outcome,[11],inactive
same,outcome,[19],inactive
same,outcome,[12],inactive
same,outcome,[13],inactive
same,outcome,[15],inactive
O=C1C2CC=CCC2C(=O)N1SC(Cl)(Cl)Cl (configuration not stated),outcome,[1],inactive
same,AC50,[2],74.5 µM (active)
same,AC50,[3],25.6 µM (active)
same,outcome,[3],inactive
same,AC50,[4],4.12 µM (active) and 7.62 µM (active)
same,outcome,[4],inactive
same,outcome,[5],inactive
same,AC50,[16],77.7 µM (active) and 6.5 µM (active)
same,outcome,[16],inactive
same,AC50,[17],18.1 µM (active)
same,outcome,[17],inactive
same,outcome,[7],inactive
same,AC50,[8],10.3 µM (active)
same,outcome,[8],inactive
same,AC50,[9],25.1 µM (active)
same,outcome,[10],inactive
same,outcome,[11],inactive
same,outcome,[19],inactive
same,outcome,[12],inactive
same,outcome,[13],inactive
same,outcome,[14],inactive
same,outcome,[15],inactive
CSC(=O)c1c(C(F)F)nc(C(F)(F)F)c(C(=O)SC)c1CC(C)C,outcome,[1],inactive
same,AC50,[2],78.7 µM (active)
same,outcome,[20],inactive
same,outcome,[3],inactive
same,outcome,[4],inactive
same,outcome,[16],inactive
same,outcome,[17],inactive
same,outcome,[7],inactive
same,outcome,[9],inactive
same,outcome,[10],inactive
same,outcome,[11],inactive
same,outcome,[18],inactive
same,outcome,[19],inactive
same,outcome,[12],inactive
same,outcome,[13],inactive
same,outcome,[15],inactive
